From PubChem BioAssay (EPA / NIEHS)
Records with an inconclusive call do not appear. Where a structure was tested more than once in an assay, its records may differ in their call. The source made the active and inactive calls. How the source made its calls, unless noted: active means hit-call score of the fitted dose curve at least 0.9, where 1 is the maximum; inconclusive means response in the unintended direction; inactive means score below 0.9.

Assays:
[1] = target: Estrogen receptor beta (Homo sapiens) (UniProt Q92731); assay: OT_ER_ERbERb_1440: Odyssey Thera (OT) 24-hour HEK293T Protein-Complementation Assay for Estrogen Receptor-beta/-beta Homodimer (AID 2283380);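 further: scored as signal increase over DMSO baseline for both agonists and antagonists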
How it was run: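 HEK293T cells stably expressing ER beta LBD (aa 310-547) homodimer fragment-complementation reporter, dosed 24 h. Cells formaldehyde-fixed, Draq5-stained; gain in nuclear (agonist) or nuclear plus cytoplasmic (antagonist) fluorescence versus DMSO read by laser scanning cytometry.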

[2] = target: Estrogen receptor (Homo sapiens) (UniProt P03372); assay: OT_ERa_GFPERaERE_0480: Odyssey Thera (OT) 8-hour HeLa Transcription Induction Assay for Estrogen Receptor (AID 2283381; active means hit-call score of the fitted dose curve at least 0.9, where 1 is the maximum; inactive means score below 0.9)
How it was run: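 Fluorescent reporter signal, imaged by microscopy and scored with image-analysis algorithms, was taken 8 h after chemical dosing of HeLa cells; activity was fitted upward relative to DMSO.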

[3] = target: Estrogen receptor (Homo sapiens) (UniProt P03372); assay: OT_ERa_GFPERaERE_0120: Odyssey Thera (OT) 2-hour HeLa Transcription Induction Assay for Estrogen Receptor (AID 2283382)
How it was run: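 HeLa, 384-well, 2 h chemical exposure; GFP reporter induction (ERE), fluorescence microscopy; high content image analysis; positive fitting direction vs DMSO.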

[4] = target: Retinoic acid receptor RXR-alpha (Homo sapiens) (UniProt P19793); assay: OT_NURR1_NURR1RXRa_0480: Odyssey Thera (OT) 8-hour HEK293T Protein Complementation Assay for Nurr1/retinoid X receptor (RXR) (AID 2283385)
How it was run: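 8 h compound exposure, HEK293T; Nurr1/RXRα fragment complementation; fluorescence intensity; positive fitting direction vs DMSO baseline.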

[5] = target: Retinoic acid receptor RXR-alpha (Homo sapiens) (UniProt P19793); assay: OT_NURR1_NURR1RXRa_1440: Odyssey Thera (OT) 24-hour HEK293T Protein Complementation Assay for Nurr1/retinoid X receptor (RXR) (AID 2283386)
How it was run: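 Interaction of Nurr1 with RXRα brings fused reporter fragments together in human HEK293T cells, restoring a functional reporter. Fluorescence intensity is measured 24 h after chemical treatment, and values are analysed in the positive direction against DMSO.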

[6] = target: Peroxisome proliferator-activated receptor gamma (Homo sapiens) (UniProt P37231); assay: OT_PPARg_PPARgSRC1_0480: Odyssey Thera (OT) 8-hour Protein-Complementation Assay for Peroxisome Proliferator-activated Receptor Gamma / SRC-1 Co-activator (AID 2283387);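 further: nuclear to cytoplasmic split Venus YFP fluorescence ratio reporting PPARg SRC-1 interaction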
How it was run: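 Protein-fragment complementation of split Venus YFP reports PPARg/SRC-1 interaction in HEK293T (transfected 48 h before treatment), exposed 8 h. Readout: N/C fluorescence ratio at 488 nm from imaging, Draq5 for segmentation, positive fit relative to DMSO.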

[7] = target: Peroxisome proliferator-activated receptor gamma (Homo sapiens) (UniProt P37231); assay: OT_PPARg_PPARgSRC1_1440: Odyssey Thera (OT) 24-hour Protein-Complementation Assay for Peroxisome Proliferator-activated Receptor Gamma/ SRC-1 Co-activator (AID 2283388);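 further: nuclear to cytoplasmic ratio of reconstituted Venus YFP fluorescence in fixed imaged cells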
How it was run: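 Transient HEK293T, YFP fragments 1-158/159-239 (mutant IFP1/IFP2) fused to PPARg/SRC-1; 24 h dosing; fix 4% formaldehyde, Draq5; Opera imaging 488/635 nm; N/C ratio, gain vs DMSO.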

Chain of Retinoic acid receptor RXR-alpha (Homo sapiens) (P19793 whole entry, looked up, the tested form may be a part): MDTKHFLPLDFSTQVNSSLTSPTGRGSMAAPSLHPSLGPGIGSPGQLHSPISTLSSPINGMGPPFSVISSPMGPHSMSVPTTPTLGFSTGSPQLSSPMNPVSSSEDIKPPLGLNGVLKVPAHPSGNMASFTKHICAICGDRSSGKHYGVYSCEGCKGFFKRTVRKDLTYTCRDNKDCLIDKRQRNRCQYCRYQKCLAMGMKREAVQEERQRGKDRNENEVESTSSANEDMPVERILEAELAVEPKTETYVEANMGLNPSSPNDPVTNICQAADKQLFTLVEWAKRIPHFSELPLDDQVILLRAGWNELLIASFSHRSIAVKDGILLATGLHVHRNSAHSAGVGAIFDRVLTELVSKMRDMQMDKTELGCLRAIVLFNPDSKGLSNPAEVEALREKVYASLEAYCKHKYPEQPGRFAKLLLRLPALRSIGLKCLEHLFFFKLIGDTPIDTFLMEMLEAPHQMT
Chain of Estrogen receptor beta (Homo sapiens) (Q92731 whole entry, looked up, the tested form may be a part): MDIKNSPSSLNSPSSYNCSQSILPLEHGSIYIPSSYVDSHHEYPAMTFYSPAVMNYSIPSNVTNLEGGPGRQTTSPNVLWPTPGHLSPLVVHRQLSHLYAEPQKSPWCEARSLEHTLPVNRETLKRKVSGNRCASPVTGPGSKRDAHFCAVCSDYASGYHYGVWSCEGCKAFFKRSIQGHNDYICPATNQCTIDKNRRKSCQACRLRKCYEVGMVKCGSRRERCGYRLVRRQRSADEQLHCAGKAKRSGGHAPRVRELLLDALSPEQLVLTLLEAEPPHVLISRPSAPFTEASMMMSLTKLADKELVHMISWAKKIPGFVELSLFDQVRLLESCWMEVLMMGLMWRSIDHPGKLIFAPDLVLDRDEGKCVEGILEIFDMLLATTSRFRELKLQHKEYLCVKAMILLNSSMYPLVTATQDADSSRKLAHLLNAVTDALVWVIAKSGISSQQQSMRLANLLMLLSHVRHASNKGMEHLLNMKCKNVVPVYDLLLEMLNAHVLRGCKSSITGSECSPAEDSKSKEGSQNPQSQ
Chain of Estrogen receptor (Homo sapiens) (P03372 whole entry, looked up): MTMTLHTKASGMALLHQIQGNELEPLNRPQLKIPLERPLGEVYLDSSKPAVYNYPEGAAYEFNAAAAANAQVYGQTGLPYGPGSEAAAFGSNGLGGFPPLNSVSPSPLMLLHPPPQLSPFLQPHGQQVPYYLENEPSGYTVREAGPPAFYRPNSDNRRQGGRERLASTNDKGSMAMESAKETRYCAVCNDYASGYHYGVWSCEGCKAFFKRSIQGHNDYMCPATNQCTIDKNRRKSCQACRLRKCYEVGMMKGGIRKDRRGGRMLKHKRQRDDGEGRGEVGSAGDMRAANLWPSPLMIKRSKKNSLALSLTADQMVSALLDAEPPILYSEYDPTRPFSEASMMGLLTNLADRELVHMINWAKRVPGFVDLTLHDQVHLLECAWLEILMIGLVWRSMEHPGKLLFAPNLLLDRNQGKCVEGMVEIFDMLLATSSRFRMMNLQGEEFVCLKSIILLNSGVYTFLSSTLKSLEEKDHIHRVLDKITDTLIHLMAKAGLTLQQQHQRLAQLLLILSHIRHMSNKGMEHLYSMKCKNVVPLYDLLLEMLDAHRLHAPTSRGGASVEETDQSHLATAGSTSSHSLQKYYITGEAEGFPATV
Chain of Peroxisome proliferator-activated receptor gamma (Homo sapiens) (P37231 whole entry, looked up, the tested form may be a part): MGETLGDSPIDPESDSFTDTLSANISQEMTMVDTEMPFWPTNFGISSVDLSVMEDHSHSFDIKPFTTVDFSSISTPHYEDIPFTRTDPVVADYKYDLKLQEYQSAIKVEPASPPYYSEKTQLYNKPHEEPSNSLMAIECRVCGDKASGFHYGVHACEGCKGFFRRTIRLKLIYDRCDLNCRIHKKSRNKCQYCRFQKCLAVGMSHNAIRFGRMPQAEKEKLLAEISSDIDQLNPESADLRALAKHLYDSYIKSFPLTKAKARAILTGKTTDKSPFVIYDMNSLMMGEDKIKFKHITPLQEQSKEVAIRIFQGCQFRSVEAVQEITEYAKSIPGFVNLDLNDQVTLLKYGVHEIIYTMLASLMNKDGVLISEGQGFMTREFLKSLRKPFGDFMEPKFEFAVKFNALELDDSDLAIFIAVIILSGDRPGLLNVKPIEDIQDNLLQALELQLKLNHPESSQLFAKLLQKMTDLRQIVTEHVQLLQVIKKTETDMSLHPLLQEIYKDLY

Structure (SMILES)	outcome [1]	outcome [2]	outcome [3]	outcome [4]	outcome [5]	outcome [6]	outcome [7]	AC50 [4]	AC50 [5]	AC50 [1]	AC50 [2]	AC50 [3]
COC(=O)C(C)Oc1ccc(Oc2ncc(C(F)(F)F)cc2Cl)cc1 (centres undefined)	inactive	inactive	inactive	inactive	inactive	inactive	–	–	–	–	–	–
CCCCC(CC)COCCO (centres undefined)	inactive	inactive	inactive	inactive	inactive	inactive	inactive	–	–	–	–	–
CN(C)C	inactive	inactive	inactive	inactive	–	inactive	–	–	–	–	–	–
CCCCCCCCCCCCN1CCOCC1	inactive	inactive	inactive	–	–	inactive	inactive	73.6 µM (active)	80.4 µM (active)	–	–	–
CC(=O)c1ccc(O)cc1	inactive	inactive	inactive	inactive	inactive	inactive	inactive	–	–	–	–	–
C1CCCNCC1	inactive	inactive	inactive	inactive	inactive	inactive	–	–	–	–	–	–
CCCC1CCC(=O)CC1	inactive	inactive	inactive	inactive	inactive	inactive	inactive	–	–	–	–	–
CCCCCCC(C)O (centres undefined)	inactive	inactive	inactive	–	inactive	inactive	–	–	–	–	–	–
c1ccc(OCCOc2ccccc2)cc1	inactive	inactive	inactive	inactive	–	inactive	–	–	–	–	–	–
CCCc1ccc(N)cc1	inactive	inactive	inactive	inactive	inactive	inactive	inactive	–	–	–	–	–
CC(C)C(=O)c1ccccc1	inactive	inactive	inactive	inactive	inactive	inactive	inactive	–	–	–	–	–
CCCCOCCOCCOCCO	inactive	inactive	inactive	inactive	–	inactive	–	–	–	–	–	–
NCCN1CCNCC1	inactive	inactive	inactive	–	inactive	–	–	–	–	–	–	–
[Na+]	inactive	inactive	inactive	–	inactive	inactive	–	–	–	–	–	–
c1ccc2scnc2c1	inactive	inactive	inactive	inactive	–	inactive	inactive	–	–	–	–	–
COC(=O)c1ccc(C(=O)OC)cc1	inactive	inactive	inactive	inactive	inactive	inactive	inactive	–	–	–	–	–
CC(O)CN (centres undefined)	inactive	inactive	inactive	inactive	inactive	inactive	–	–	–	–	–	–
CCC(C)COC(=O)CC(C)C (centres undefined)	inactive	inactive	inactive	inactive	inactive	inactive	inactive	–	–	–	–	–
CCCCCCCCOC(=O)c1ccc(O)cc1	–	–	–	–	–	–	–	74.7 µM (active)	92.8 µM (active)	5.35 µM (active)	3.7 µM (active)	3.43 µM (active)
CC(=O)OC/C=C(C)/C=C/C=C(C)/C=C/C1=C(C)CCCC1(C)C	inactive	inactive	inactive	–	inactive	inactive	inactive	27.5 µM (active)	–	–	–	–
CCCCCCCCCCO[C@@H]1O[C@H](CO)[C@@H](O)[C@H](O)[C@H]1O	inactive	inactive	inactive	inactive	inactive	–	inactive	–	–	–	–	–
CCC(C)C1CCCCC1=O (centres undefined)	inactive	inactive	inactive	inactive	inactive	inactive	inactive	–	–	–	–	–
CCCO	inactive	inactive	inactive	inactive	inactive	inactive	inactive	–	–	–	–	–
CCCCN(CCCC)CCCCCCN(CCCC)CCCC	inactive	inactive	inactive	inactive	inactive	inactive	inactive	–	–	–	–	–
CNC(=C[N+](=O)[O-])NCCSCc1ccc(CN(C)C)o1	inactive	inactive	inactive	inactive	inactive	inactive	inactive	–	–	–	–	–
CC1=CCC(C(C)C)=CC1	–	inactive	inactive	inactive	inactive	–	–	–	–	–	–	–
C#C[C@]1(O)CC[C@H]2[C@@H]3CCc4cc(O)ccc4[C@H]3CC[C@@]21C	–	–	–	inactive	inactive	inactive	–	35.3 µM (active)	18.2 µM (active)	–	–	–
